# Test results from PubChem BioAssay (NCATS).
# Inconclusive results are not listed. A call without a number means that no potency is given here. Active and inactive are the calls of the source. Unless noted, calls follow the shape of the dose curve; as a rule, active = well fitted curve in the direction sought with a large enough effect; inconclusive = small, poorly fitted or top-dose-only effect, or another doubt; inactive = no such curve, though single readings can be large; an effect the other way counts as inactive or inconclusive.
# Experiments:
# [1] = biological target: Calcium and integrin-binding protein 1 (Homo sapiens) (UniProt Q99828); test: Primary qHTS for Identification of Calcium Integrin Binding Protein 1 (CIB1) Competitor (AID 1508620); details: CIB1-GST / FITC-alphaIIb peptide fluorescence polarization; series mostly up to 114 µM;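 also: GST tagged CIB1 binding a fluorescein labelled alphaIIb integrin peptide tracer; top concentration of the series differs between compounds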
# Procedure, shortened: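 Fluorescence polarization competition: CIB1-GST (1 uM final) preincubated with compound 15 min at room temperature, then FITC-labeled alphaIIb peptide (100 nM final) added for another 15 min. Polarization read at Ex 480/Em 540.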
# [2] = biological target: Cytochrome P450 2D6 (Homo sapiens) (UniProt P10635); test: Cytochrome P450 family 2 subfamily D member 6 (CYP2D6) small molecule antagonists: luciferase biochemical (cell-free) qHTS assay (AID 1645840; active = well fitted curve in the direction sought with a large enough effect in the repeat runs; an effect the other way counts as inactive or inconclusive; also: nearly all actives have a fitted effect of over 55% in size; also: potency is read from the fitted curve at half-maximal effect); details: P450-Glo CYP2D6 enzyme, luciferin luminescence, 1 h; series mostly up to 57.4 µM
# Procedure, shortened: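 P450-Glo CYP2D6 system: proluciferin substrate converted by enzyme to luciferin, read by luminescence proportional to activity. Enzyme-substrate mix with compound 10 min at room temperature, then NADPH regeneration 1 h before detection reagent.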
# Cytochrome P450 2D6 (Homo sapiens), sequence (P10635 whole entry, looked up): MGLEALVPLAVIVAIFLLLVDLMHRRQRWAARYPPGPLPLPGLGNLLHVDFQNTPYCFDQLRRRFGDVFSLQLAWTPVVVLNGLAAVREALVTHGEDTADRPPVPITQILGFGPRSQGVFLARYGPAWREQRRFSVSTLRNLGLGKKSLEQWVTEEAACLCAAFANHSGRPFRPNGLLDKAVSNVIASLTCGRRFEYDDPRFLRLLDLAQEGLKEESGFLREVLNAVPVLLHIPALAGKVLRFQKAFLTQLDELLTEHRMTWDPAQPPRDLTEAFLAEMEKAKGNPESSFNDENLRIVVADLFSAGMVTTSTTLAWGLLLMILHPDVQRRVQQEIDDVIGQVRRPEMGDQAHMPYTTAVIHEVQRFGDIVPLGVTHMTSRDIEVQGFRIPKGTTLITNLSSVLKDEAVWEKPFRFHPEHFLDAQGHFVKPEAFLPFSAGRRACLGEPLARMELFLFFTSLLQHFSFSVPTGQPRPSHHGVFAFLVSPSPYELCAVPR
# Calcium and integrin-binding protein 1 (Homo sapiens), sequence (Q99828 whole entry, looked up): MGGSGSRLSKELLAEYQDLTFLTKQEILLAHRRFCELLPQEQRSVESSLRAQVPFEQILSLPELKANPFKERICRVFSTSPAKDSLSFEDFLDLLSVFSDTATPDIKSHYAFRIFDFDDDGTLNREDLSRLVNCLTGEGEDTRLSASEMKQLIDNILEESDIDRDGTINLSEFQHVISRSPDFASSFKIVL
SMILES,Potency [1],Potency [2]
CC(F)(F)CN1CCOc2c(nn(-c3ccccc3Cl)c2-c2ccc(Cl)cc2)C1=O,inactive,13.5 µM (active)
CC(C)(Cc1ccccc1)NCC(O)c1ccc(O)c(NS(C)(=O)=O)c1 (stereo unspecified),inactive,3.79 µM (active)
COc1ccc(-c2csc(NC(=O)[C@H]3CCCCN3S(=O)(=O)c3ccc(C)cc3)n2)cc1,inactive,inactive
CCn1c(=O)n([C@H]2CCCN(c3nccc(-c4cc5ccccc5o4)n3)C2)c2ccccc21,inactive,inactive
O=C1C(Cc2ccc(O)cc2)N2C(=O)CCN(C(=O)NCc3ccccc3)C2CN1Cc1cccc2ccccc12 (stereo unspecified),inactive,1.07 µM (active)
Nc1nc2c(c(N3CC[C@@H](N)C3)n1)CCCc1ccccc1-2,inactive,3.38 µM (active)
Cc1nc(C(=O)N2CCC[C@H]2Cc2nnc(-c3ccccc3)o2)c(-c2ccccc2F)s1,inactive,inactive
Cc1nc(C#Cc2ccnc(Cl)c2)c(C)n1-c1ccc(OC(F)(F)F)cc1,inactive,10.7 µM (active)
Cc1cc(CS(=O)(=O)c2ccccc2)cc(OCc2ccc(CN3CCCC3CO)cc2)c1 (stereo unspecified),inactive,0.952 µM (active)
CC(C)S(=O)(=O)NC[C@H](C)c1ccc(-c2ccc(CCNS(C)(=O)=O)cc2)cc1,inactive,inactive
CC(C)CCNc1ncccc1C(=O)N1CCN(Cc2ccccc2)CC1,inactive,5.35 µM (active)
CCNC(=O)N1CCCN(c2ccc(C(=O)NCCc3ccc(Cl)cc3Cl)cc2NC(=O)c2cccc(Cl)c2)CC1,inactive,4.77 µM (active)
CC(C)c1noc(C2CCN(c3ncnc(Nc4ccc(S(C)(=O)=O)cc4F)c3[N+](=O)[O-])CC2)n1,inactive,inactive
COc1ccc(Oc2c(Cl)cnn(-c3cc(C)cc(C)c3)c2=O)cc1,inactive,inactive
Cn1ncnc1[C@@H]1c2n[nH]c(=O)c3cc(F)cc(c23)N[C@H]1c1ccc(F)cc1,inactive,inactive
CN(C)CCn1cc(-c2ccc(F)cc2)c(-n2cccc2)n1,inactive,15.1 µM (active)
Cc1c(NC(=O)OCC2COCCN2)cn2ncnc(Nc3ccc4c(cnn4Cc4cccc(F)c4)c3)c12 (stereo unspecified),inactive,21.3 µM (active)
O=C(C1CCCCC1)N(CCN1CCN(c2ccccc2O)CC1)c1ccccn1,inactive,10.7 µM (active)
